{"source": "PubChem BioAssay AID837", "about": "(The Scripps Research Institute Molecular Screening Center, 2007)", "note": "Active and inactive are the calls of the source.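 The calls were made as follows: active = relative FRET score above 0.01, or acceptor fluorescence over 30% below the sample-well median; inactive = the rest.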"}
{"target": "Protein Rev (Human immunodeficiency virus type 1 group M subtype B (isolate WMJ22)) (UniProt P05866)", "sequence (P05866 whole entry, looked up)": "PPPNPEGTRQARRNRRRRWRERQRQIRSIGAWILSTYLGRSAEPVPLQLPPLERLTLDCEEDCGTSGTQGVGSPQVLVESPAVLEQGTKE", "experiment": "disruptors of Rev peptide-RRE RNA complex – biochemical, FRET, acceptor and relative FRET calls, confirmation (AID 837);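 also: relative FRET combines rise in Cy5 acceptor with fall in fluorescein donor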", "conditions": "Fl-Rev peptide / Cy5-RRE RNA FRET, 1536-well; at 8 µM"}
{"smiles": "Cc1ccc(-c2nc(N(C)C3CCN(C)CC3)c3ccccc3n2)cc1", "outcome": "inactive"}
{"smiles": "CNCC(O)c1cccc(OC(=O)c2ccccc2C)c1", "note": "(stereo not given)", "outcome": "inactive"}
{"smiles": "COc1ccc(CCNCc2ccc(SC)cc2)cc1", "outcome": "inactive"}
{"smiles": "CC(NC1CCCCC1)C(O)C12CC3CC(CC(C3)C1)C2", "note": "(stereo not given)", "outcome": "inactive"}
{"smiles": "c1ccc(C(OCCN2CCNCC2)c2ccccc2)cc1", "outcome": "inactive"}
{"smiles": "COc1ccc(CCC(C)NCCc2ccccc2)cc1", "note": "(stereo not given)", "outcome": "inactive"}
{"smiles": "OC(Cc1ccccc1)(c1ccccc1)C1CN2CCC1CC2", "note": "(stereo not given)", "outcome": "inactive"}
{"smiles": "CN1C2CCC1CC(OC(=O)c1cc(Cl)cc(Cl)c1)C2", "note": "(stereo not given)", "outcome": "inactive"}
{"smiles": "COc1ccc(CCNC(C)CCc2ccc(OC)cc2)cc1", "note": "(stereo not given)", "outcome": "active"}
{"smiles": "CC1CCC(NCCc2ccc3c(c2)OCO3)CC1", "note": "(stereo not given)", "outcome": "inactive"}
